Bioassay records as filed in PubChem BioAssay.
Shown is part of a subset that was picked to be rich in hits.
mHTT-CaM PPI inh: mutant huntingtin-calmodulin interaction inhibitors – biochemical, AlphaScreen, primary screen | P42858 | AlphaScreen His-mHTT/GST-CaM binding, luminescence | inhibition, % at 15 µM | actives 3.6% (n = 190,000) | AID 1671202, 2021
Pf apPOL inh: Pf-apPOL inhibitors, biochemical, fluorescence; Plasmodium falciparum apicoplast DNA polymerase (apPOL); Recombinant Pf-apPOL, molecular beacon fluorescence, 1.5 h; inhibition, % at 10 µM; actives 0.25% (n = 210,000); AID 1794808, 2022
Hits are given with their value; i = inactive; nt = no result shown; + = active, no number; ! = not confirmed by another sample. Rule as the data show it: active = inhibition above about 50%; inactive = the rest.

SMILES | mHTT-CaM PPI inh | Pf apPOL inh
COc1cc(Br)cc(/C=C/c2ccc3cccc(O)c3n2)c1O | i | i
Cn1c(C(=O)N2CCC(N3CCCCC3)CC2)cc2c1CCN(Cc1ccccc1)C2 | i | i
Cc1nc2c(C(=O)NC3CCCC3)cnn2c(C)c1Cc1ccc(Cl)cc1 | i | i
COc1ccc(CCNc2oc(COc3ccccc3C)nc2C#N)cc1 | 52 | i
Cc1nc2c(C(=O)NC3CC3)cnn2c(C)c1Cc1cccc(Cl)c1 | 97 | i
Cc1cc2[nH]c(C(=O)Nc3ccc(F)cc3)c(CN3CCOCC3)c2s1 | i | i
O=C(CN(C1CCCCC1)S(=O)(=O)c1ccc(F)cc1)NCc1ccco1 | i | i
O=C(/C=C/c1cccc(Cl)c1Cl)Nc1cc2ccccc2oc1=O | i | i
COc1ccc(C2N(c3ccc(OC)c(Cl)c3)C(=O)C3CCCN32)cc1 (stereo unspecified) | i | i
CCCC1CCC2(CC1)CC[C@H]2OC(=S)NCc1ccco1 (stereo partly specified) | i | i
CCOc1ccc(C2C3=C(CCCC3=O)Nc3ccc4ncccc4c32)cc1 (stereo unspecified) | i | i
Cn1c(=O)c(C(=O)NCc2ccc(F)cc2Cl)nc2cccnc21 | i | i
COc1ccc(-c2nnc(NC(=O)CS(=O)(=O)c3ccc(F)cc3)o2)c(OC)c1 | i | i
CCCc1cc(=O)n2[nH]c(C)c(-c3ccccc3)c2n1 | i | i
CC(C)(C)C1CC=C2C(C#N)=C(N)C(C#N)(C#N)C(CCc3ccccc3)C2C1 (stereo unspecified) | 65.0 | i
Oc1ccc(Cl)cc1/C=C/c1ccc2cccc(O)c2n1 | 100 | i
Cc1ccc2ncn(C3CCN(S(=O)(=O)c4ccc(Cl)cc4)CC3)c(=O)c2c1 | i | i
O=C(c1cccc(Cl)c1)N1CCC(n2c(-c3ccco3)nc3cccnc32)C1 (stereo unspecified) | 51 | i
COc1cc(CN2CCSCC2)cc(I)c1O | i | i
COc1cc(O)c(C(CCN2CCCC2)c2ccc3c(c2)OCO3)c(OC)c1 (stereo unspecified) | i | i
CCCN1C(=O)/C(=C\c2nc3ccccc3c(=O)n2-c2ccccc2[N+](=O)[O-])c2ccccc21 | i | i
Cc1ccc(CNC(=O)COc2cc(C)nc(N3CCCC3)n2)cc1 | i | i
CC(C)C(=O)NC(c1ccccc1Cl)c1ccc2cccnc2c1O (stereo unspecified) | 100 | i
O=[N+]([O-])c1ccc(CSc2ccccn2)cc1 | nt | i
Cc1ccc(NC(=O)c2ccc(C(C)C)cc2)c([N+](=O)[O-])c1 | i | i
SMILES | mHTT-CaM PPI inh | Pf apPOL inh
O=C(O)c1nnn(-c2ccc(Cl)cc2)c1-c1ccncc1 | i | i
CC(C)CCNC(=O)C1COc2ccc(NC(=O)C(C)(C)C)cc2C1 (stereo unspecified) | i | i
Cc1cccc(CNC(=O)c2nn(C)c3c2CN(C(=O)c2c(F)cccc2F)CC3)c1 | i | i
COc1cccc(C2Oc3ccccc3C3CC(c4cccs4)=NN32)c1O (stereo unspecified) | 51 | i
N#CC1=C(SCC(=O)Nc2ccccc2)NC(=O)C(C#N)C12CCCC2 (stereo unspecified) | i | i
CCc1ccc(C(=O)Nc2nnc(C3CC(=O)N(c4ccc(SC)cc4)C3)o2)cc1 (stereo unspecified) | i | i
CCCCOc1ccc(/C=C2\N=C(c3ccc(OC)cc3)OC2=O)cc1 | i | i
COc1cccc(-n2c(SCC(=O)N3CCCC3)nc3n[nH]c(C)c3c2=N)c1 | i | i
C[C@@]12CCC=C[C@H]1[C@H](c1ccc3ccccc3c1)N(Cc1ccccc1)C2=O | 82 | i
Cc1ccc(C)c(N2CCN(C(=O)CCn3c(=O)[nH]c4ccsc4c3=O)CC2)c1 | i | i
CN(CCc1ccccc1)c1cc2c(c3c1ccn3C)C1CCC2C1 (stereo unspecified) | 75 | i
Cn1nc([N+](=O)[O-])nc1Sc1nc2ccccc2n1C | i | i
O=c1ccc(-c2ccccc2)nn1CCc1nc(-c2ccc(F)cc2)no1 | i | i
COc1ccc(C2NC(CC(C)C)(C(=O)O)C3C(=O)N(c4ccccc4OC)C(=O)C23)cc1 (stereo unspecified) | i | i
Cc1ccccc1CNC(=O)C(=O)Nc1ccccc1F | i | i
OC(COc1ccccc1Cl)Cn1c(C2CC2)nc2ccccc21 (stereo unspecified) | i | i
Cc1ccccc1C(=O)N1CCCC(COc2ccc(C(=O)NC3CC3)cc2)C1 (stereo unspecified) | i | i
O=C(CCC(=O)N1CC2CCCN2c2ccccc21)NCCc1ccc(Cl)cc1 (stereo unspecified) | 75 | i
O=C(c1ccco1)N1CCN(CC(=O)N2CCCc3c2c(=O)oc2ccc(O)cc32)CC1 | i | i
O=C(NC(=NN=C1CCCCC1)SCc1ccccc1)Nc1ccccc1 | nt | i
CCC1(C)N=C(c2ccc3c(c2)OCO3)CC(c2ccccc2O)N1 (stereo unspecified) | 83 | i
CCCn1c(NC(=O)c2ccco2)nc2ccccc21 | i | i
CN(C(=O)c1nn2c(c1Cl)NC(c1cccs1)CC2C(F)(F)F)C1CCCCC1 (stereo unspecified) | 77 | i
CCCCN(C)S(=O)(=O)c1ccc(C(=O)Nc2nc(-c3ccccn3)cs2)cc1 | 86.0 | i
COc1cc2c(cc1OC)C(COc1ccc(F)cc1)N(C(=O)c1cccc(F)c1)CC2 (stereo unspecified) | 76.0 | i
SMILES | mHTT-CaM PPI inh | Pf apPOL inh
CN1C(=O)C2CCCCN2c2ccc(C(=O)NCc3ccccc3)cc21 (stereo unspecified) | i | i
CCc1nnc(NC(=O)c2ccc(S(=O)(=O)N3CCc4ccccc4C3)cc2)o1 | 55 | i
CCCC(=O)NC(c1ccc(C)cc1)c1ccc2cccnc2c1O (stereo unspecified) | 100.0 | i
CC(C)C[C@@H](CSc1ccc(Br)cc1)N1CCN(CCc2ccccc2)CCC1=O | i | i
Oc1ccc(F)cc1C1=NNC(c2ccc3c(c2)OCCO3)C1 (stereo unspecified) | i | i
COc1ccc(N=C/C=C/c2ccccc2Cl)cc1Cl | 55.0 | i
Cc1cc(C)n(-c2nc(C)nc(N)n2)n1 | i | i
COc1cccc(-c2nc(C3CCN(C(=O)c4cccc(N(C)C)c4)CC3)no2)c1 | 52.7 | i
Cn1ccc2c(N(Cc3ccccc3)Cc3ccccc3)cc3c(c21)C1CCC3C1 (stereo unspecified) | i | i
CCOc1cc(/C=C2\C(=O)NN(c3cccc(Br)c3)C2=O)cc(Cl)c1OCC | 98.0 | i
O=C1Nc2ccccc2C12Oc1ccccc1C1CC(c3ccccc3)=NN12 (stereo unspecified) | 100 | i
CCOc1ccc(/C=C(\C#N)c2nc3ccccc3s2)cc1OC | i | i
O=C(Nc1nnc2ccccn12)c1cccc(C(F)(F)F)c1 | i | i
Cc1ccnc(Nc2nc(-c3ccccn3)cs2)c1 | 100.0 | i
CN1CCN(Cc2ccc3c(c2)Cc2ccccc2-3)CC1 | i | i
CS(=O)(=O)N1CCc2ccc(C(=O)Nc3ccccc3)cc21 | i | i
C[C@H]1[C@@H]2C[C@H]([C@H]3CCCCN31)[C@H](OC(=O)Nc1ccc(C(F)(F)F)cc1)C2 | 76.3 | i
CCCCCCN1C[C@@H](n2cc(-c3ccc(F)cc3)nn2)[C@H](O)C[C@@H]1c1ccc(OC)cc1 | i | i
COc1ccc(/C=C2\CCC(C3CCCC3)C2=O)cc1 (stereo unspecified) | i | i
